Most compounds without a hit are left out; they make up all but 1.2% or so of the library.
E coli Lon inh – inhibitors of E. coli Lon protease; AID 602123; 0.42% of 360,000 active; purified E. coli Lon protease, fluorescence polarization; inhibition, % at 7.94 µM; P0A9M0; in the data active = inhibition above about 13%, passing the limit was not always enough
BCLXL inh – blocks human Bcl-xL binding to Bim BH3 peptide. inhibition, % at 10.9 µM. GST-Bcl-xL / FITC-Bim BH3 peptide fluorescence polarization. 0.7% of 320,000 active. Q07817;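 active = inhibition above the mean of all tested compounds plus 3 SD, cutoff set per campaign, cut at about 30% in these data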;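 note: inhibitors lower millipolarization by displacing the labeled peptide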
Target sequence (Q07817 whole entry, looked up): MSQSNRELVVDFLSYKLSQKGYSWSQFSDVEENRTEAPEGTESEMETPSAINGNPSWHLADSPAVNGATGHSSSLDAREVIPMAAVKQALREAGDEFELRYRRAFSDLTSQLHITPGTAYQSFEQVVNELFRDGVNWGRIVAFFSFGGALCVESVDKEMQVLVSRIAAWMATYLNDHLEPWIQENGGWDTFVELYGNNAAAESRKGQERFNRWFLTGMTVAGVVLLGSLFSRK
cardiac RTF act – cardiac RTF calcium sensitization | 0.24% of 340,000 active | IANBD-labeled TnC RTF fluorescence at EC20 calcium; 0% EC20 calcium, 100% full calcium | activation, % at 7.2 µM | AID 493008 | P19429+P45379;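 active = activation above the mean over all tested compounds plus 3 SD, cut at about 30% in these data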;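 note: rise in fluorescence read as greater calcium sensitivity of cardiac thin filaments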
RTF Ca sens inh – cardiac RTF calcium desensitization | P19429+P45379 | IANBD-labeled cardiac RTF, Ca2+ fluorescence | inhibition, % at 7.15 µM | 0.12% of 340,000 active;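 active = inhibition above the mean inhibition of all tested compounds plus 3 SD, cut at about 17% in these data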;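 note: assay run at fixed EC70 calcium of 1.6 mM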
GLD-1 RNA inh – GLD-1-TGE RNA interaction inhibition (C. elegans) | inhibition, % at 5.96 µM | purified GLD-1 + fluorescein TGE RNA, fluorescence polarization | 0.44% of 320,000 active;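 active = percent inhibition above a per-plate cutoff, the plate mean of test compounds plus 3 SD, cut at about 30% in these data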
Each line names hits and unclear results; the compound was inactive in the other large screens.

CN(CCC#N)C(=O)COC(=O)c1c2c(nc3ccccc13)/C(=C/c1ccco1)CC2	BCLXL inh 44
Nc1ccc(N)c(C(=O)O)c1	E coli Lon inh 43, BCLXL inh 58
CN(C)S(=O)(=O)c1ccc(-c2csc(-c3cccnc3)n2)cc1	none
O=C1NCC(=O)N2CCC[C@@H]12	none
CCOCc1cnc(C)nc1NCC(=O)c1c(C)[nH]c2ccccc12	none
O=[N+]([O-])c1ccc(CSc2ccc(S(=O)(=O)N3CCOCC3)cn2)cc1	none (no result: BCLXL inh, GLD-1 RNA inh)
C=CCN(C(=O)c1csnn1)C(C(=O)NC1CCCCC1)c1ccc(Cl)cc1 (stereo not given)	none
CCN1C(=O)S/C(=C\c2ccc(N3CCOCC3)cc2C)C1=O	none
O=C(CN1C(=O)C2C3C=CC(C3)C2C1=O)NCCN1CCCc2ccccc21 (stereo not given)	none
CSCCCN1CC[C@@H](N2CCN(c3ccccc3F)CC2)[C@H](O)C1	none
CN(C)c1ccc(/C=C/c2ccc3ccccc3n2)cc1	cardiac RTF act 42
CC(OC(=O)/C(C#N)=C/c1ccc(N(C)C)cc1)C(=O)N(C)Cc1ccccc1 (stereo not given)	cardiac RTF act 30
N#CCCCSc1nnc(Cc2ccc3c(c2)OCO3)o1	none
Cc1oc(C)c2c(=O)ccc3c(c12)OC(N)=C(C#N)C3c1ccccc1Cl (stereo not given)	none
COc1ccccc1NC(=O)OC(C)c1ccc(Cl)cc1 (stereo not given)	none
Cc1ccc(C)c(C2=CSC3=NS(=O)(=O)CCN23)c1	none
COc1cc(-c2nnc(SCC(=O)Nc3ccc4c(c3)OCCO4)o2)cc(OC)c1OC	none
COCCNc1nc(-c2cc(C)n(CCc3ccc(OC)cc3)c2C)cs1	BCLXL inh 32.6
CCOC(=O)Cn1cc(C=O)c2ccccc21	none
O=c1cc(-c2ccccc2Cl)oc2ccc([N+](=O)[O-])c(O)c12	none
O=C(NCc1ccco1)Nc1ccc(OC(F)(F)F)cc1	BCLXL inh 30
CCOC(=O)C1=C(O)/C(=C\c2cc(C)n(-c3ccccc3F)c2C)N=C1C	BCLXL inh 48.1
COc1ccc(C)cc1NC(=O)C(Sc1nnc(Nc2cc(C)ccc2OC)s1)c1ccccc1 (stereo not given)	none
CN=Cc1nc(-c2ccccc2)oc1O	none
CCc1cc(=O)oc2c(C)c(OC(C)C(=O)NC3CC(C)(C)NC(C)(C)C3)ccc12 (stereo not given)	none
CCCN1C(=O)S/C(=C/c2ccc(N3CCOCC3)o2)C1=O	cardiac RTF act 189
COc1ccc(CC(=O)N/N=C(\C)c2cccs2)cc1OC	none (no result: BCLXL inh, GLD-1 RNA inh)
O=C(COc1ccc(Br)cc1)Nc1ccncc1	none
Cc1cccc(NC(=S)NNC(=S)NC2CCCCC2)c1C	none
O=C(c1cc(F)ccc1F)C1CCCN(C(=O)CCCN2CCCCC2=O)C1 (stereo not given)	BCLXL inh 51
Cc1ccc(C(=O)COC(=O)C2CCC2)cc1	cardiac RTF act 63
N#Cc1c(=O)c2nc(NCc3ccccc3)ncc2n2ccccc12	BCLXL inh 44
O=C(O)/C=C/C(=O)Nc1ccc(N2CCOCC2)nc1N1CCOCC1	BCLXL inh 39
COc1ccccc1C(=O)Nc1ccnn1C1CCN(C(C)CSC)CC1 (stereo not given)	BCLXL inh 42
O=C(COC(=O)c1ccccc1C(=O)N1CCN(c2ccccc2)CC1)Nc1ccccc1	none
CN1CCS/C1=C/C=C1\SC(=S)N(CC(=O)O)C1=O	cardiac RTF act 249
COc1ccc(S(=O)(=O)NCc2cccnc2)cc1NC(=O)c1ccccc1	none
CCOC(=O)/C(C#N)=C\c1ccc(O)c(OC)c1	none
N#CC(C#N)=C(N)CSc1cccc[n+]1[O-]	BCLXL inh 30
Cc1c(Br)c(O)c(Br)c2sc(=O)oc12	BCLXL inh 36
O=C(CSc1nnnn1C1CCCCC1)Nc1cccc(NC(=O)c2ccco2)c1	none
CN=C(c1ccc(C)cc1)n1c(=S)nc(-c2ccc(C)cc2)n(C)c1=S	none
O=C(Nc1ncc2c(n1)-c1ccccc1CC2)C1CC1	none
CC(C)OCCCn1c(-c2ccco2)nc2nc3ccccc3nc21	BCLXL inh 35
O=C(O)c1cc([N+](=O)[O-])ccc1NCc1ccccn1	BCLXL inh 31
N#C/C(=C\c1ccc(N2CCOCC2)o1)C(=O)Nc1ccc(O)cc1	none (no result: cardiac RTF act, RTF Ca sens inh)
COCCN(C(=O)CN1CCc2ccccc21)c1c(N)n(Cc2ccccc2)c(=O)[nH]c1=O	none
O=Cc1c(Sc2ccccn2)nc2ccccn2c1=O	BCLXL inh 53.0
O=C1c2cccc(O)c2C(=O)c2c(O)cccc21	BCLXL inh 119, GLD-1 RNA inh 92 (no result: E coli Lon inh, cardiac RTF act, RTF Ca sens inh)
CCN(CC)c1ccc(/C=C2\C(=N)N3N=C(CC(=O)N4CCOCC4)SC3=NC2=O)cc1	cardiac RTF act 38
Cc1ccc(NS(=O)(=O)c2cc3c4c(cccc4c2)C(=O)NC3=O)cc1C	BCLXL inh 31
COc1ccccc1O	none
CC(=O)C1=C(C)NC(SCC(=O)c2ccc(Cl)cc2)=C(C#N)C1CC(C)C (stereo not given)	none
COc1ccc(N/C(C)=C2/C(=O)C(=O)N(CCO)C2c2ccc([N+](=O)[O-])cc2)cc1 (stereo not given)	none
Cc1ccccc1C(=O)Nc1ccnn1C1CCN(C2CCSCC2)CC1	BCLXL inh 36
O=C1COc2ccc(C(=O)COC(=O)c3cc(S(=O)(=O)N4CCOCC4)ccc3F)cc2N1	BCLXL inh 60.2
COc1ccc(C)cc1Nc1n[n+](-c2ccccc2)c(-c2cc([N+](=O)[O-])cc(OC)c2O)s1	cardiac RTF act 46
Cc1ccc(OCC(=O)N(Cc2ccc(N(C)C)cc2)C2CCS(=O)(=O)C2)cc1 (stereo not given)	none
Nc1sc2c(c1C(=O)NC1CCS(=O)(=O)C1)CCC2 (stereo not given)	BCLXL inh 32
CCOc1cc(-c2cc(-c3ccc(C)cc3)nc(N)c2C#N)ccc1O	BCLXL inh 30
Cc1ccc(NC(=O)/C(=C\c2ccc([N+](=O)[O-])cc2)NC(=O)c2ccccc2)cc1	none
